# Source: PubChem BioAssay AID1851 (National Center for Advancing Translational Sciences (NCATS), 2009)
# The whole screen tested about 16,000 compounds, of which about 2,600 (16%) were called active. About 20% were inconclusive and are not listed. Calls follow the shape of the dose curve; as a rule, active = well fitted curve in the direction sought with a large enough effect; inconclusive = small, poorly fitted or top-dose-only effect, or effect the other way; inactive = no such curve, though single readings can be large or run the other way. Not all results are given here.
# Target: Cytochrome P450 2D6 (Homo sapiens) (UniProt P10635)
# Assay: Cytochrome panel assay with activity outcomes
# Details: recombinant CYP, pro-luciferin dealkylation, luminescence, p450-cyp2d6; series mostly up to 57.1 µM; activity, negative = inhibition: at the top concentration
# % is scaled to controls: 0 for no effect and ±100 for the full control effect.
# Sequence of Cytochrome P450 2D6 (Homo sapiens) (P10635 whole entry, looked up): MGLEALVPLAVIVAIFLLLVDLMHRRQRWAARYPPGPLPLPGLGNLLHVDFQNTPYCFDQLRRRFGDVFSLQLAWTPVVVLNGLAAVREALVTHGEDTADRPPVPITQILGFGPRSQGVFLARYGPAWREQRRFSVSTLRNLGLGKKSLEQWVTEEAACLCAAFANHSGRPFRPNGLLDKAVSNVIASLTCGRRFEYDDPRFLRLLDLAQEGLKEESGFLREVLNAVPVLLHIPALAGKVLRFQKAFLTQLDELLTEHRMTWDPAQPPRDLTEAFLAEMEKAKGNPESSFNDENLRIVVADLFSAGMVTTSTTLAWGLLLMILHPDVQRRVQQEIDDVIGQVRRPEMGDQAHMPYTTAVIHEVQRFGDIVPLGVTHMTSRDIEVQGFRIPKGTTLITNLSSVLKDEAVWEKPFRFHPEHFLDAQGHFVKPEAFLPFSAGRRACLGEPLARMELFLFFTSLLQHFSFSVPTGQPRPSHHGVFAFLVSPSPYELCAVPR
Compound,"activity, negative = inhibition",AC50
CS(=O)(=O)Nc1cccc(-c2nc(NCc3cccnc3)c3ccccc3n2)c1,,20 µM (active)
Clc1ccccc1-c1ccc2ncnc(NCc3cccnc3)c2c1,,6.31 µM (active)
CCOC(=O)c1cc2c(C(F)(F)F)cc(-c3ccccc3)nc2o1,-0.763% (inactive),
O=C1NC(c2ccccc2)=NC1(NS(=O)(=O)c1ccccc1)C(F)(F)F (centres undefined),1.41% (inactive),
Cc1cc(C)c(NC(=O)NC(=O)c2ccc(F)cc2)c(C)n1,5.27% (inactive),
Cc1c2cnccc2c(C)c2c1c1ccccc1n2CCOC(=O)c1ccccc1,,3.16 µM (active)
O=C(c1ccco1)N1CCN(c2cc(=O)n(C3CCCCC3)c(=O)[nH]2)CC1,-9.63% (inactive),
CSc1ccc(CNc2ccc(Cl)cc2)cc1,-40.9% (inactive),
O=C(/C=C/c1cccc(Cl)c1)Nc1ccncc1,,7.94 µM (active)
C/C(=N\Nc1nc(N)cc(Cl)n1)c1cccc([N+](=O)[O-])c1,-9.23% (inactive),
COc1cc(OC)cc(C(=O)Nn2cc(C(=O)N3CCN(C)CC3)c3ccccc3c2=O)c1,-15.2% (inactive),
ClC(Cl)(Cl)C(N1CCN(c2ccccc2)CC1)N1CCN(c2ccccc2)CC1,4.26% [at 11.4 µM] (inactive),
CC#CCCCC(=O)Nc1ccc(C(=O)O)cc1,14.3% (inactive),
Cc1sc(N)c(C(=O)c2cccc(C(F)(F)F)c2)c1C,-0.502% (inactive),
CC(=O)NCCNc1ncnc2ccc(-c3ccoc3)cc12,-3.64% (inactive),
COc1ccc(C(=O)Nc2scc(-c3ccc(Cl)cc3Cl)c2C(N)=O)cc1,-20.9% (inactive),
CCOC(=O)N/N=C1/C[C@@H](O)[C@@H](O)[C@@H]2[C@@H]3C(=O)N(CC)C(=O)[C@H]3CC[C@@H]12,7.29% [at 11.4 µM] (inactive),
COC(=O)[C@@H]1C[C@H]1[C@@H](NC(=O)c1cccnc1)c1ccccc1,-11.1% (inactive),
O=C(O)Cc1sc(-c2ccc(Cl)cc2)nc1-c1ccccc1,16% (inactive),
Cn1c(CN2CCCC2)nc2cc(NC(=O)C3CCCCC3)ccc21,-1.37% (inactive),
C=CCn1c(SCc2ccc3c(c2)OCO3)nc2scc(-c3ccco3)c2c1=O,-7.87% (inactive),
CO[C@@H]1COC(=O)CC=C[C@@H](C)[C@@H]2C=C[C@H](O)[C@@H](COC(=O)C/C=C\[C@H]1C)O2,13% [at 11.4 µM] (inactive),

Compound,"activity, negative = inhibition",AC50
CC(C)[C@@H]1NC(=O)[C@H](CCCCN)NC(=O)[C@H](Cc2c[nH]c3ccccc23)NC(=O)[C@H](Cc2ccc(O)cc2)NC(=O)[C@H](C)N(C)C(=O)[C@H](Cc2ccccc2)NC1=O,2.29% (inactive),
Cc1occc1C(=O)NNC(=O)c1ccc(F)cc1,-29% (inactive),
COc1cccc(N=c2oc3c(C)ncc(CO)c3cc2C(N)=O)c1,-2.53% (inactive),
CCOc1ccc(N(C(C)C(=O)N/N=C(\C)c2cccc(NC(=O)c3ccccc3)c2)S(C)(=O)=O)cc1 (centres undefined),-2.54% (inactive),
CCOC(=O)c1sc(NC(=O)CSc2nc(C)cc(C)n2)c(C#N)c1C,-15.9% (inactive),
C=CC(C)(C)c1[nH]c2ccccc2c1C1=C(O)C(=O)C(c2c[nH]c3c(CC=C(C)C)cccc23)=C(O)C1=O,,0.00631 µM (active)
O=c1c(-c2cccs2)nc2cnc(Oc3cccc(Cl)c3)nc2n1C[C@H]1CCCO1,4.62% (inactive),
COc1ccc(C/C(N)=N/OC(=O)Cc2ccccc2)cc1OC,-9.36% (inactive),
c1ccc(CSc2nnc(-c3sccc3-n3cccc3)o2)cc1,,14.1 µM (active)
COc1ccc(-c2nc3cnc(Nc4cccc(OC)c4)nc3n(Cc3cccs3)c2=O)cc1,4.57% (inactive),
COC(=O)CCCC(=O)O,8.35% [at 11.4 µM] (inactive),
O=C(Nc1cccc(F)c1)N1CCC2(CC1)CCN(C(=O)c1csnn1)CC2,-19.8% (inactive),
COC(=O)c1ccc(NC(=O)c2ccccc2)o1,12.2% (inactive),
Fc1ccc(-c2cnc(-c3cccs3)o2)cc1,,28.2 µM (active)
Cc1ccccc1NC(=O)Cn1cnc2c1c(=O)n(C)c(=O)n2C,-9.07% (inactive),
COc1ccc(-n2c(=O)c(-c3cn(C)c4ccccc34)nc3cncnc32)cc1,-5.82% (inactive),
O=[N+]([O-])c1ccc([C@@H](Nc2ccccc2)c2ccc3cccnc3c2O)cc1,-2.01% [at 11.4 µM] (inactive),
Cc1ccc2c(c1)C1(SCCS1)C(=O)N2,-11.7% (inactive),
COc1ccccc1CN1CCCC2(CCN(C(=O)c3cnccn3)CC2)C1,,3.98 µM (active)
C[C@@H]1CCCN(C[C@@H](O)CN2CCCc3ccccc32)C1,,1.58 µM (active)
CC(=O)[C@@H]1[C@@H]2C(=O)N(C3CCCCC3)C(=O)[C@@H]2C2c3ccccc3C=CN21 (some centres undefined),-46.3% (inactive),
CC1CCN(c2ccc(/C=N/n3nnnc3N)cc2[N+](=O)[O-])CC1,2.33% (inactive),

Compound,"activity, negative = inhibition",AC50
CCN(CC)CCN1C(=O)C(=O)/C(=C(/O)c2ccc(OC)cc2)C1c1cccs1 (centres undefined),,14.1 µM (active)
Cc1nn(C)cc1C(C(=O)NC1CCCCC1)N(C(=O)Cc1cccs1)c1ccc(C(C)C)cc1 (centres undefined),-20.7% (inactive),
O=[N+]([O-])c1ccc(N2CCC(=NOCc3ccc(Cl)cc3)CC2)cc1,1.17% (inactive),
C=CC[C@@H]1C=C[C@@H](O/N=C\c2ccc(C(=O)N3[C@H](c4ccc(C)cc4)[C@@H](C)CC[C@H]3C(=O)OC)cc2)[C@@H](CO)O1,5.48% [at 11.4 µM] (inactive),
COC(=O)[C@@H]1O[C@@H](SCCN)[C@@H](O)[C@H](O)[C@H]1O,-0.405% [at 11.4 µM] (inactive),
O=c1c(CCc2ccccc2)nc2cncnc2n1Cc1ccccc1Cl,-18.3% (inactive),
O=C(Nc1cccc(F)c1)N1CCCC2(CCNCC2)C1,-13.8% (inactive),
O=C(COc1ccc(Cl)cc1)NCCC1=CCCCC1,-19.8% (inactive),
Clc1ccc2c(NCCNc3ccnc4cc(Cl)ccc34)ccnc2c1,-10.3% [at 11.4 µM] (inactive),
COC(=O)c1cccc(NC(=O)CCCOc2ccccc2)c1,,10 µM (active)
CC[C@H](CO)NCCN[C@@H](CC)CO,2.22% [at 25.6 µM] (inactive),
Cc1ccc(OCCNC(=O)c2cc(-n3cnnc3)ccc2Cl)cc1C,29.2% (inactive),
Cc1ccc(NC(=O)CCN2C(=O)c3ccncc3C2=O)cc1,1.26% (inactive),
COC(=O)c1nn(-c2ccccc2)c(=O)cc1Oc1ccccc1,-9.53% (inactive),
CS[C@@H](CC(=O)O)C(=O)O,-10.1% [at 11.4 µM] (inactive),
CCSC(N)=Nc1ccc(C(F)(F)F)cc1,-20.9% (inactive),
O=C(c1ccc2c(c1)N(Cc1ccc(F)cc1)C(=O)CS2)N1CCOCC1,10.9% (inactive),
O=S(=O)(c1ccccc1)N1CCC[C@@]2(CCN(C(c3ccccc3)c3ccccc3)C2)C1,,0.631 µM (active)
CC1Cc2ccccc2N1C(=O)CSc1nnnn1C(C)C (centres undefined),-0.323% (inactive),
Cc1cc(C)c(NC(=O)C[C@H](CC(=O)O)c2cccc3ccccc23)c(C(=O)N2CCC3(CCCC3)CC2)c1,5.85% (inactive),
